Source: the supplement of paper PMC11219838
Values without a mark were called inactive.

Assays:
Conditions in all cases: 60 µM; 5 days; temperature: 20 °C
Meloidogyne hapla J2 = assay: proportion of mobile M. hapla J2 relative to DMSO control (fraction of DMSO control); higher = more viable, less nematicidal, active = 0.7 or less
In short: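 About 25 M. hapla J2 were added per 96-well well in distilled water, and compound was pinned to 60 µM final (0.6% v/v DMSO). Sealed plates were shaken at 200 rpm for 5 days at 20 °C, then 2 µL 1 M NaOH was added before microscopic mobility scoring. Mobility was divided by the mean of eight DMSO wells on the same plate, and two biological replicates were averaged.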

[1] = system: Caenorhabditis elegans dauer (daf-2(e1370)); assay: proportion of mobile C. elegans dauer larvae relative to DMSO control (fraction of DMSO control); higher = more viable, less nematicidal, active = 0.63 or less; extreme values may be limits of the assay
In short: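 Synchronized C. elegans larvae were kept for 48 h at 25 °C on MYOB plates seeded with E. coli OP50 to induce dauer formation, and roughly 20 dauers were transferred into each well of a 96-well plate containing liquid NGM. Compound was pinned in to a final concentration of 60 µM with 0.6% v/v DMSO, and the sealed plates were shaken at 200 rpm for 5 days at 20 °C. The fraction of mobile worms was scored under a dissection microscope against DMSO-only wells and averaged across two biological replicates.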

Ditylenchus dipsaci = assay: proportion of mobile D. dipsaci (mixed stage) relative to DMSO control (fraction of DMSO control); higher = more viable, less nematicidal, active = 0.86 or less; extreme values may be limits of the assay
In short: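 D. dipsaci were grown on pea plants in Gamborg B-5 agar and extracted through a filter funnel into water, and about 20 worms were added per 96-well well in distilled water. Compound was pinned to 60 µM final (0.6% v/v DMSO), and sealed plates were shaken at 200 rpm for 5 days at 20 °C. After 2 µL 1 M NaOH was added, mobile worms were scored microscopically. Mobility was expressed relative to DMSO controls and averaged over two biological replicates.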

Row | Compound | proportion of mobile M. hapla J2 (Meloidogyne hapla J2) | proportion of mobile C. elegans dauer larvae [1] | proportion of mobile D. dipsaci (Ditylenchus dipsaci)
1 | CCOC(=O)c1c(NC(=O)CSc2nnc(-c3ccc(Cl)cc3)o2)sc(C(C)=O)c1C | 0.809 | 1 | 1
2 | Cc1ccc(-c2noc(COc3ccc(Br)cc3)n2)cc1 | 1 | 1 | 1
3 | CC(C)c1ccc(OCc2nc(-c3ccncc3)no2)c(Br)c1 | 0.82 | 1 | 1
4 | COc1ccccc1-c1nnc(SCc2ccccc2C#N)o1 | 0.94 | 1 | 1
5 | Cc1ccccc1-c1nc(-c2ccc(Cl)cc2)no1 | 0.841 | 1 | 1
6 | Clc1cccc(-c2nc(-c3ccncc3)no2)c1 | 0.634 (active) | 1 | 1
7 | O=C(CSc1nnc(-c2ccccc2)o1)Nc1ccc2ccccc2c1 | 1.01 | 1 | 1
8 | CCc1ccc(OCc2nc(-c3ccc(Cl)cc3)no2)cc1 | 1.03 | 1 | 1
9 | COc1ccc(-c2nnc(SCC(=O)Nc3cc(Cl)ccc3C)o2)cc1 | 0.904 | 1 | 1
10 | Cc1ccc(-c2nnc(SCc3ccccc3C)o2)cc1 | 1.06 | 1 | 1
11 | CCOc1ccccc1-c1nnc(SCc2ccc(C(=O)OC)o2)o1 | 0.904 | 1 | 1
12 | COc1ccc(-c2noc(-c3cccc(Cl)c3)n2)cc1 | 0.819 | 1 | 1
13 | COC(=O)c1ccc(CSc2nnc(-c3cccnc3)o2)cc1 | 1.03 | 1 | 1
14 | Cc1ccc(-c2nc(-c3ccccc3)no2)cc1 | 1.04 | 1 | 1
15 | CC(Sc1nnc(-c2ccc(C(C)(C)C)cc2)o1)C(=O)Nc1nccs1 (stereo unspecified) | 0.845 | 1 | 1
16 | COc1cccc(-c2noc(COc3ccc(C)c(C)c3)n2)c1 | 1.06 | 1 | 1
17 | O=C(Nc1cccnc1)c1ccccc1-c1nc(-c2ccc(Cl)cc2)no1 | 0.934 | 1 | 1
18 | CC(C)(C)c1ccc(-c2nnc(SCc3cccc(C#N)c3)o2)cc1 | 1.05 | 1 | 1
19 | CCOC(=O)c1ccc(OCc2nc(-c3cccs3)no2)cc1 | 1.1 | 1 | 1
20 | COc1ccc(-c2noc(COc3ccc(Cl)cc3Cl)n2)cc1 | 0.874 | 1 | 1
21 | O=C(CSc1nnc(-c2ccco2)o1)Nc1ccc(F)cc1 | 0.939 | 1 | 1
22 | CC(C)Oc1cccc(-c2nc(-c3ccccn3)no2)c1 | 1.01 | 0.667 | 1
23 | O=C(CSc1nnc(-c2cccc3ccccc23)o1)c1ccc(F)cc1 | 0.912 | 1 | 1
24 | Cc1cc(C)nc(SCc2nc(-c3ccccc3)no2)n1 | 1.05 | 1 | 1

Row | Compound | proportion of mobile M. hapla J2 (Meloidogyne hapla J2) | proportion of mobile C. elegans dauer larvae [1] | proportion of mobile D. dipsaci (Ditylenchus dipsaci)
25 | CCOc1ccccc1NC(=O)CSc1nnc(-c2ccccc2)o1 | 0.977 | 1 | 1
26 | Fc1ccc(-c2nc(-c3ccc4c(c3)OCO4)no2)cc1 | 1.02 | 1 | 1
27 | c1ccc(CSc2nnc(-c3ccccc3)o2)cc1 | 1.04 | 1 | 0.864
28 | CCn1cc(C(=O)CSc2nnc(-c3ccccc3)o2)c2ccccc21 | 0.987 | 1 | 1
29 | Cc1ccccc1OCc1nc(-c2ccccc2)no1 | 0.821 | 1 | 1
30 | Clc1ccc(CSc2nnc(-c3ccccc3)o2)cc1Cl | 1.01 | 1 | 1
31 | O=C(CSc1nnc(-c2ccccc2)o1)Nc1cccc(F)c1 | 0.853 | 1 | 1
32 | COc1ccc(-c2nnc(SCc3c(Cl)cccc3Cl)o2)cc1 | 1 | 1 | 1
33 | Cc1ccc(-c2nc(-c3cccnc3)no2)c(C)c1 | 1.1 | 0.0769 (active) | 1
34 | O=C(CSc1nnc(-c2ccco2)o1)Nc1cc(Cl)ccc1Cl | 1.01 | 1 | 1
35 | O=C(CSc1nnc(-c2ccc(Cl)cc2)o1)NC1CCCCC1 | 0.918 | 1 | 1
36 | O=C(Nc1ccc(-c2noc(COc3ccccc3Cl)n2)cc1)c1ccccn1 | 1.02 | 1 | 1
37 | CCCc1ccc(-c2nc(-c3cccnc3)no2)cc1 | 1.08 | 0.926 | 0.562 (active)
38 | Cc1cccc(-c2noc(C3CCCCC3)n2)c1 | 1.01 | 1 | 1
39 | CCCCC(=O)Nc1ccccc1-c1nc(-c2cccnc2)no1 | 1.01 | 1 | 1
40 | Brc1cccc(-c2nnc(SCc3ccccc3)o2)c1 | 0.968 | 1 | 1
41 | Cc1cc(C)cc(NC(=O)CSc2nnc(-c3ccccc3)o2)c1 | 1.04 | 1 | 1
42 | COc1cccc(-c2nnc(SCC(=O)NC3CCCCC3)o2)c1 | 0.869 | 1 | 1
43 | Cc1ccc(-c2noc(CSc3nc(C)cc(C)n3)n2)cc1 | 0.974 | 1 | 1
44 | CCOc1ccccc1-c1nc(-c2ccc(Br)cc2)no1 | 0.916 | 1 | 1
45 | Clc1ccc(OCc2nc(-c3ccccc3)no2)c(Br)c1 | 1.02 | 1 | 1
46 | CCc1ccc(C(=O)Nc2ccccc2-c2nc(-c3cccnc3)no2)cc1 | 1.03 | 1 | 1
47 | CCOc1cc(-c2nc(-c3ccccc3C)no2)cc(OCC)c1OCC | 0.821 | 1 | 1
